Source: PubChem BioAssay
Shown is part of a subset that was picked to be rich in hits.
Autofluor counter: compound fluorescence in toxin protease inhibitor counterscreen | fluorescence intensity (test concentration not listed) | 360,000 tested, 3.1% active | compound autofluorescence counterscreen, microsphere flow cytometry; active compounds read high; in the data active = fluorescence intensity above about 16000; inconclusive = no clear call, values can overlap the other calls
BoNT A protease: BoNT/A light chain protease inhibitors, primary screen, biochemical, flow cytometry, MLPCN library; Botulinum neurotoxin type A light chain protease (Clostridium botulinum A str. ATCC 3502); AID 588499, 2011; 360,000 tested, 0.17% active; multiplex microsphere protease substrate cleavage; inhibition, % at 10 µM; also: plate controls were buffer without enzyme for full effect and enzyme alone for no effect
TcdB inh: TcdB glycohydrolase inhibitors, primary screen, biochemical, single point, plate reader | Toxin B (Clostridioides difficile), P18177 | TcdB glycohydrolase enzymatic assay | inhibition, % at 9.99 µM | 350,000 tested, 0.24% active; in the data active = inhibition above about 10%
Anthrax LF inh2: Bacillus anthracis LF protease inhibitors, primary screen, biochemical, multiplex microsphere, MLPCN library | Lethal factor (Bacillus anthracis), P15917 | multiplex microsphere protease cleavage assay | inhibition, % at 10 µM | AID 588501, 2011 | 360,000 tested, 0.12% active; also: plate controls were buffer without enzyme for full effect and enzyme alone for no effect
Target sequence (P15917 whole entry, looked up): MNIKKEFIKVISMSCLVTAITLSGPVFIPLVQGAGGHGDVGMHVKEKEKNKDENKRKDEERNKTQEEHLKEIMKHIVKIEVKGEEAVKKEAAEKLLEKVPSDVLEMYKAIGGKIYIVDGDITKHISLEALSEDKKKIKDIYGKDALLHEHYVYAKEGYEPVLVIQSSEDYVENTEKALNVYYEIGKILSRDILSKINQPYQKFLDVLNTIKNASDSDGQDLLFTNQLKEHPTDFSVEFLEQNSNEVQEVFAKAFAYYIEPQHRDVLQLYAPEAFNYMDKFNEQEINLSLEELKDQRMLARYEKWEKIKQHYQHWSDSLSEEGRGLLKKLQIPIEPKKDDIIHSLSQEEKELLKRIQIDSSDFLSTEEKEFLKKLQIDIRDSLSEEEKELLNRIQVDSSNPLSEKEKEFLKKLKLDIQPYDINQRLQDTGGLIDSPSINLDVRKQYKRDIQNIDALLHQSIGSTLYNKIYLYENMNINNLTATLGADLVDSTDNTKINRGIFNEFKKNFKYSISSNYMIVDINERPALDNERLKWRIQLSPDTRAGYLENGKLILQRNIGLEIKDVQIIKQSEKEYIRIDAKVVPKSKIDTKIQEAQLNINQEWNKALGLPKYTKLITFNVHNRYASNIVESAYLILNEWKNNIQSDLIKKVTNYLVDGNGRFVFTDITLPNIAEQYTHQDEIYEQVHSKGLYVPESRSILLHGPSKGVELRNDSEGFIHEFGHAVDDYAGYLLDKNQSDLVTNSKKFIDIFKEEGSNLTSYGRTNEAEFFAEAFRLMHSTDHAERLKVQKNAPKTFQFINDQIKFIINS
BoNT F protease: BoNT/F light chain protease inhibitors, primary screen, biochemical, flow cytometry, MLPCN library; Botulinum neurotoxin type F light chain protease (Clostridium botulinum); AID 588497, 2011; inhibition, % at 10 µM; 360,000 tested, 0.22% active; Multiplex microsphere protease cleavage assay; in the data active = inhibition above about 35%, passing the limit was not always enough; inconclusive = no clear call, values can overlap the other calls; also: plate controls were buffer without enzyme for full effect and enzyme alone for no effect
Active calls of the source: *; ! = not active in a repeat. Rule as the data show it, unless noted: active = inhibition above about 30%; inconclusive = no clear call, values can overlap the other calls; inactive = below that.

How did C=CCn1c(SCC(=O)Nc2cc(C)ccc2OC)nnc1-c1ccco1 do in these assays?
Autofluor counter: 3117; BoNT A protease: 0; Anthrax LF inh2: -4; BoNT F protease: -3

Results for CCCc1[nH]n(-c2nc3ccccc3s2)c(=O)c1C=NCC1CCCO1 (stereo unspecified) ?
Autofluor counter: 19952*; BoNT A protease: 5; TcdB inh: 1; Anthrax LF inh2: -6; BoNT F protease: 6

Results for N#Cc1nc(-c2ccc(F)cc2)oc1NCCN1CCOCC1 ?
Autofluor counter: 5639; BoNT A protease: -1; TcdB inh: 0; Anthrax LF inh2: -4; BoNT F protease: -3

Results for COc1ccccc1CNC(=O)CN(c1ccc(C)cc1)S(=O)(=O)c1c(C)n[nH]c1C ?
Autofluor counter: 4979; BoNT A protease: 0; TcdB inh: 31*; Anthrax LF inh2: -2; BoNT F protease: -8

What do the screens show for `CCOC(=O)c1ccc(NC(=O)C2CCCO2)cc1` (stereo unspecified)?
Autofluor counter: 4299; BoNT A protease: -1; Anthrax LF inh2: 1; BoNT F protease: -9

How did O=C(c1ccccc1)c1cnc(Nc2ccccc2Cl)s1 do in these assays?
Autofluor counter: 21405*; BoNT A protease: 4; Anthrax LF inh2: -5; BoNT F protease: -3

What do the screens show for `O=C(COc1ccc(S(=O)(=O)N2CCOCC2)cc1)Nc1ccccc1C(F)(F)F`?
Autofluor counter: 22134*; BoNT A protease: 4; Anthrax LF inh2: -3; BoNT F protease: 5

How did COC(=O)c1ccccc1S(=O)(=O)N(Cc1ccco1)Cc1cc2cc(OC)ccc2[nH]c1=O do in these assays?
Autofluor counter: 22912*; BoNT A protease: 1; Anthrax LF inh2: 2; BoNT F protease: 2

How did CCCNC(=O)N(C)C[C@H]1Oc2ncc(-c3ccc(OC)cc3)cc2C(=O)N([C@H](C)CO)C[C@@H]1C do in these assays?
TcdB inh: -2

How did COc1cc(C2c3c(n[nH]c3C)C(=O)N2c2ccc(C)cc2)ccc1O (stereo unspecified) do in these assays?
Autofluor counter: 9173; BoNT A protease: 0; Anthrax LF inh2: -10; BoNT F protease: 0

How did CCOC(=O)c1cnn(-c2ccccc2)c1NC(=O)c1ccccc1 do in these assays?
Autofluor counter: 10095; BoNT A protease: -1; Anthrax LF inh2: -1; BoNT F protease: -3

Results for C[C@H](CO)N1C[C@H](C)[C@@H](CN(C)Cc2ccccc2)Oc2cc(C#CC3CC3)ccc2S1(=O)=O ?
TcdB inh: 0

Results for O=C(COc1ccc2ccccc2c1Br)N1CCN(c2ccccn2)CC1 ?
Autofluor counter: 21691*; BoNT A protease: 2; TcdB inh: 0; Anthrax LF inh2: -1; BoNT F protease: 1

Results for Cc1nn2c(NCCOCCO)c3c(nc2c1-c1ccccc1)CCCC3 ?
Autofluor counter: 9642; BoNT A protease: -1; Anthrax LF inh2: -4; BoNT F protease: -7

What do the screens show for `CC1(C(=O)Nc2c(F)c(F)c(F)c(F)c2F)CC1(Br)Br` (stereo unspecified)?
Autofluor counter: 4037; BoNT A protease: 2; TcdB inh: 0; Anthrax LF inh2: 31*; BoNT F protease: inconclusive

Results for COc1ccc(CNC(=O)COc2ccc(S(=O)(=O)N3CCCCC3)cc2)cc1 ?
Autofluor counter: 6277; BoNT A protease: -3; TcdB inh: 0; Anthrax LF inh2: -3; BoNT F protease: 4

Results for CC1(C)CC(=O)C(C=Nc2ccc(O)cc2)=C(O)C1 ?
Autofluor counter: 10479; BoNT A protease: 0; TcdB inh: 32*; Anthrax LF inh2: 0; BoNT F protease: -4

What do the screens show for `CC[n+]1c(C)sc2c3ccsc3ccc21`?
Autofluor counter: 2363; BoNT A protease: 4; TcdB inh: 0; Anthrax LF inh2: 1; BoNT F protease: -24

How did CC(=O)N(C)C[C@@H]1Oc2cc(/C=C/c3ccccc3)ccc2S(=O)(=O)N([C@H](C)CO)C[C@@H]1C do in these assays?
TcdB inh: 13*

How did Cc1cc(C)c2nc(-c3ccccn3)cc(C(=O)Nc3ccc(S(=O)(=O)Nc4cc(C)on4)cc3)c2c1 do in these assays?
Autofluor counter: 16205*; BoNT A protease: inconclusive; Anthrax LF inh2: -7; BoNT F protease: -2

What do the screens show for `CCC(=O)N1CC2(C1)[C@H](c1ccc(-c3ccc(F)cc3)cc1)[C@@H](CO)N2C(=O)CC`?
TcdB inh: -1

Results for Cc1ccc(NC(=O)CSc2nc(=O)cc(N)n2-c2ccccc2)cc1 ?
Autofluor counter: 4224; BoNT A protease: 0; Anthrax LF inh2: 1; BoNT F protease: -2

What do the screens show for `Cc1ccccc1C(=O)NNC1=NCCC1`?
Autofluor counter: 17045*; BoNT A protease: -1; Anthrax LF inh2: 0; BoNT F protease: -1

How did C/C(=N\Nc1nnc(C)c(=O)[nH]1)C(=O)O do in these assays?
Autofluor counter: 23478*; BoNT A protease: 0; Anthrax LF inh2: -6; BoNT F protease: -1

What do the screens show for `CCOc1cccc(N2C(=O)CC(N3CCN(c4ccc(S(=O)(=O)CC)cc4)CC3)C2=O)c1` (stereo unspecified)?
Autofluor counter: 22715*; BoNT A protease: 2; Anthrax LF inh2: -6; BoNT F protease: 3

What do the screens show for `CO[C@@H]1CN(C)C(=O)c2ccc(NC(C)=O)cc2OC[C@H](C)N(C(=O)c2ccncc2)C[C@H]1C`?
TcdB inh: -2

What do the screens show for `CNC[C@@H]1Oc2ccc(NS(=O)(=O)c3ccc(OC)cc3)cc2CC(=O)N([C@@H](C)CO)C[C@@H]1C`?
TcdB inh: 1

Results for CCCCNC(=O)c1ccc(N2CCOCC2)c(NS(=O)(=O)c2ccc(OC)cc2)c1 ?
Autofluor counter: 20173*; BoNT A protease: 9; Anthrax LF inh2: 2; BoNT F protease: 8

What do the screens show for `C[C@@H]1CN([C@@H](C)CO)C(=O)c2cccc(NS(=O)(=O)c3ccc(Cl)cc3)c2O[C@H]1CN(C)Cc1ccncc1`?
TcdB inh: 0

What do the screens show for `Cc1ccc(-c2csc3nc(C)n(N)c(=O)c23)o1`?
Autofluor counter: 22183*; BoNT A protease: inconclusive; Anthrax LF inh2: -1; BoNT F protease: 0

Results for CC(C)CC#Cc1cnc2c(c1)C(=O)N([C@@H](C)CO)C[C@H](C)[C@@H](CN(C)Cc1cncnc1)O2 ?
TcdB inh: 1

How did O=C(O)C(c1ccccc1)N1C(=O)/C(=C\c2ccc(-c3ccc(Br)cc3)o2)SC1=S (stereo unspecified) do in these assays?
Autofluor counter: 4524; BoNT A protease: 65*; TcdB inh: 2; Anthrax LF inh2: 24; BoNT F protease: 13
